Source: PubChem BioAssay (NCATS)
Results filed as inconclusive are left out. Calls of active or inactive are those of the source. Unless noted, calls come from the whole dose curve; as a rule, active = well fitted curve in either direction with a large enough effect (not every such curve was filed as active); inconclusive = small, poorly fitted or top-dose-only effect, or another doubt; inactive = flat fitted curve, though single readings scatter.

Key:
[1] = AP1 Signaling Pathway (AID 357); settings: ME-180 AP-1-bla reporter, EGF-induced, beta-lactamase ratio, 5 h; at 17.2 µM (top of the series) unless noted;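 note: ME-180 reporter cells stimulated with EGF at its EC50 level; % is set by controls: 0 for no effect and ±100 for the full control effect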
In short: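 AP-1-bla ME-180 cells, Opti-MEM + 0.5% dialyzed FBS, plated overnight 37 °C. Cpd titration + EC50 EGF, 5 h 37 °C. CCF4 2.5 h RT; ex 405, em 460/530 ratio → %activity, AC50.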

[2] = NFAT Signaling Pathway (AID 444); settings: Jurkat NFAT-bla M1, carbachol, beta-lactamase ratio, 5 h; at 17.2 µM (top of the series) unless noted;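 note: carbachol stimulus at about its EC50 of 1 µM final; % is set by controls: 0 for no effect and ±100 for the full control effect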
In short: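 Read-out: CCF4 FRET ratio (460 nm/530 nm) after 1 h RT dye loading, used for %activity and AC50 from titration series. Cells: Jurkat NFAT-β-lactamase/M1 line, treated with compound plus 1 uM carbachol for 5 h, 37 °C.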

[3] = Stat Signaling Pathway (AID 446); settings: ME-180 SIE beta-lactamase reporter, IL-6 stimulated, 5 h; at 17.2 µM (top of the series) unless noted;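 note: ME-180 cervical cancer cells given 40 pM IL-6 alongside compound; SIE-controlled beta-lactamase reporter measured as 460/530 nm FRET emission ratio; % is set by controls: 0 for no effect and ±100 for the full control effect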
In short: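 ME-180 SIE-bla cells; overnight plating; cpd + IL-6 40 pM, 5 h, 37 C; LiveBLAzer 2.5 h RT; 460/530 nm emission ratio. Normalized to 300 pM IL-6 and 125 nM JAK inhibitor controls.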

[4] = target: Glucocorticoid receptor (Homo sapiens) (UniProt P04150); experiment: GR-GFP Redistribution (AID 450;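 active = compounds whose dose series gives a full or clear partial fitted curve of increased nuclear translocation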; note: potency is the fitted concentration of half-maximal effect)
[5] = target: Glucocorticoid receptor (Homo sapiens) (UniProt P04150); experiment: GR-EFC Redistribution (AID 451; calls by dose curve; note: potency is the fitted concentration of half-maximal effect); settings: CHO-K1 GR-EFC translocation, beta-gal luminescence, 2 h
In short: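 Translocation of GR-ED fusion to nuclear EA restores b-gal, read by luminescence after 1 h room-temperature detection. Engineered CHO-K1 biosensor cells, 1,000/well, exposed 2 h at 37 C to titrations up to 46 uM final.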

[6] = target: Mitogen-activated protein kinase 10 (Mus musculus) (UniProt Q61831); experiment: JNK3 AlphaScreen Assay (AID 530);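 note: kinase came from lysate of stimulated human HepG2 cells; signal reports phosphorylation of biotinylated GST-cJun 1-79 at Ser73 with 10 µM ATP; % is set by controls: 0 for no effect and ±100 for the full control effect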
In short: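 Room-temperature AlphaScreen kinase assay; pre-activated HepG2 lysate as JNK3 source, biotin-GST-cJun(1-79) substrate, 10 uM ATP, compound 15 min preincubation.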

[7] = target: Ubiquitin carboxyl-terminal hydrolase 1 (Homo sapiens) (UniProt O94782); experiment: Inhibitors of USP1/UAF1: Pilot qHTS (AID 504865; active = well fitted curve in the direction sought with a large enough effect; an effect the other way counts as inactive or inconclusive;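 note: rhodamine fluorescence freed from ubiquitin-rhodamine substrate followed over time; top concentration of the series differs between compounds; % is set by controls: 0 for no effect and ±100 for the full control effect; nearly all actives have a fitted effect of over 35% in size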)
In short: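 In 50mM HEPES pH 7.8 containing 0.5mM EDTA, 1mM TCEP, 0.1 mg/ml BSA and 0.01% Tween-20, 1nM USP1/UAF1 is exposed to compound for 15 min, then Ub-Rho (150nM final) is added and fluorescence is read over time.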

[8] = target: 3',5'-cyclic-AMP phosphodiesterase 4B (Homo sapiens) (UniProt Q07343); experiment: qHTS Assay for Inhibitors of PDE-IV (AID 607; active = well fitted activation curve with a large enough effect in the main read-out, with a control signal flat, not every such curve was filed as active; note: % of control where 0% means no effect)
In short: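 ACTOne HEK293 cells carry a modified cAMP-gated CNG channel and express endogenous PDE4; plated 1000 cells/well, compounds up to 22.9 uM final. Membrane-potential dye fluorescence (ex 535/em 590) was read; parental cells received 10 uM forskolin + 100 uM RO 20-1724.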

[9] = target: Guanine nucleotide-binding protein G(i) subunit alpha-1 (Homo sapiens) (UniProt P63096); experiment: qHTS Assay for Inhibitors of RGS12 GoLoco Motif Activity (Green Fluorophore) (AID 879; active = well fitted curve in the direction sought with a large enough effect; an effect the other way counts as inactive or inconclusive;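 note: 0% = labeled peptide with Gαi1 and full inhibition = labeled peptide alone without protein; negative values mean loss of peptide binding seen as reduced polarization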)
In short: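 Fluorescence polarization assay: 50 nM Gαi1 with 10 nM FITC-labeled RGS12 GoLoco peptide in 10 mM Tris pH 7.5, 150 mM NaCl, 0.1 mM GDP, 0.05% NP40, 10 min at room temperature with compound.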

[10] = Confirmation and Secondary Assay for Modulators of Hemoglobin Beta Chain Splicing at IVS2 654 locus (AID 910; active = well fitted curve in the direction sought with a large enough effect; an effect the other way counts as inactive or inconclusive;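 note: HeLa cells stably carrying EGFP split by mutant beta-globin IVS2-654 intron; per-well total GFP intensity by laser scanning cytometry after 2-day treatment; % of control where 0% means no effect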)
In short: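 Readout: per-well total peak green fluorescence (488 nm ex, 500–520 nm em) from objects 5–250 µm, reflecting correct splicing of an EGFP-654 reporter. Compounds were applied for 2 days at 37 °C to overnight-plated HeLa EGFP-654 cells; controls were DMSO and 500 nM IVS2-654 PNA.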

[11] = target: Muscarinic acetylcholine receptor M1 (Rattus norvegicus) (UniProt P08482); experiment: qHTS Assay for Antagonists of Acetylcholine Muscarinic M1 Receptor: Measurement of IP-One Response (AID 944; active = well fitted curve in the direction sought with a large enough effect; an effect the other way counts as inactive or inconclusive; note: nearly all actives have a fitted effect of over 75% in size)
In short: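 Steps: plate transfected CHO-M1 cells overnight; add test compound, 10 min; add carbachol (200 nM, EC80) in stimulation buffer with LiCl; incubate 30 min; add labelled IP1 tracer and anti-IP1 antibody in lysis buffer; read HTRF after 10 min.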

[12] = target: Pyruvate kinase (Leishmania mexicana) (UniProt Q27686); experiment: qHTS Validation Assay for Inhibitors of Leishmania Mexicana Pyruvate Kinase (AID 945; active = well fitted curve in the direction sought with a large enough effect; an effect the other way counts as inactive or inconclusive;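 note: 0% = DMSO only neutral control wells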)
In short: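 Purified LmPYK (E451W mutant, 0.2 nM) was incubated 1 h at room temperature with 0.5 mM PEP and 0.1 mM ADP in 50 mM imidazole pH 7.2, 50 mM KCl, 7 mM MgCl2; ATP formed was read by PKLight luminescence, normalized to DMSO wells.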

[13] = target: Pyruvate kinase PKM (Homo sapiens) (UniProt P14618); experiment: qHTS Assay for Activators of Human Muscle Pyruvate Kinase (AID 954; active = well fitted curve in the direction sought with a large enough effect, not every such curve was filed as active;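 note: 0% = uninhibited enzyme and -100% = no enzyme or full thiadiazolimine inhibition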)
In short: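 Luminescence from a luciferase ATP-detection/stop reagent reported PKM2 activity. Reactions contained 0.1 nM purified human enzyme, 0.5 mM PEP, 0.1 mM ADP and 7 mM MgCl2 at pH 7.2, run 1 h at RT.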

[14] = target: Alpha-galactosidase A (Homo sapiens) (UniProt P06280); experiment: Counterscreen for Glucocerebrosidase Inhibitors: qHTS Assay for Human alpha-Galactosidase at pH 4.5 (AID 992; active = well fitted curve in the direction sought with a large enough effect; an effect the other way counts as inactive or inconclusive; note: 0% is about no effect)
In short: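 Enzyme at 2 nM final was combined with compound (0.7 nM to 77 uM) and 80 uM 4-methylumbelliferyl alpha-D-galactopyranoside in 50 mM citric acid, 0.005% Tween-20, pH 4.5. After 20 min at room temperature, fluorescence was read (Ex 365/Em 440 nm); AC50 came from Hill fits.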

[15] = target: alpha-glucosidase (Oryza sativa, rice) (UniProt Q653V4); experiment: Counterscreen for Glucocerebrosidase Inhibitors: qHTS Assay for Rice alpha-Glucosidase at pH 5.0 (AID 997; active = well fitted curve in the direction sought with a large enough effect; an effect the other way counts as inactive or inconclusive;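 note: 0% = full activity with enzyme and -100% = basal without enzyme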)
In short: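 Rice alpha-glucosidase (4 nM final) with 400 uM 4-methylumbelliferyl-alpha-D-glucopyranoside in citrate buffer pH 5.0, 20 min at room temperature, stopped at pH 10; fluorescence 365/440 nm, compounds 0.7 nM–77 uM, AC50 from Hill fits.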

[16] = target: Cytochrome P450 3A4 (Homo sapiens) (UniProt P08684); experiment: qHTS Assay for Activators of Cytochrome P450 3A4 (AID 885; active = well fitted curve in the direction sought with a large enough effect; an effect the other way counts as inactive or inconclusive; note: nearly all actives have a fitted effect of over 65% in size)
In short: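 20nM CYP3A4 + 25uM Luciferin-PPXE (=KM), 200mM KPO4; cpd 10 min RT; NADPH regen, 60 min RT; stop w/ detection buffer, 20 min; luminescence. Normalized to 57 uM ketoconazole.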

[17] = qHTS Assay for Identification of Small Molecule Agonists for Thrombopoietin (TPO) Signaling Pathway (AID 917; active = well fitted curve in the direction sought with a large enough effect; an effect the other way counts as inactive or inconclusive; note: % is set by controls: 0 for no effect and ±100 for the full control effect)
In short: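 Luminescence from a Glycoprotein IIb promoter–driven luciferase reporter served as read-out in murine Ba/F3 cells carrying the human TPO receptor. Cells, deprived of IL-3 overnight, received compounds with 26 pM TPO and were incubated 24 hrs at 37 C.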

[18] = qHTS Assay for Identification of Small Molecule Antagonists for NFkB Signaling Pathway (AID 895; active = well fitted inhibition curve with a large enough effect in the signal ratio, with a control signal flat, not every such curve was filed as active; the % refers to the signal ratio; note: % is set by controls: 0 for no effect and ±100 for the full control effect)
In short: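 Beta-lactamase reporter read-out (460 and 530 nm emission ratio, 405 nm excitation, 2 hrs substrate loading RT) after 5 hr stimulation with 10 pM TNF alpha in compound-treated NFkB-bla ME-180 cells in low-serum medium.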

Pyruvate kinase PKM (Homo sapiens), sequence (P14618 whole entry, looked up): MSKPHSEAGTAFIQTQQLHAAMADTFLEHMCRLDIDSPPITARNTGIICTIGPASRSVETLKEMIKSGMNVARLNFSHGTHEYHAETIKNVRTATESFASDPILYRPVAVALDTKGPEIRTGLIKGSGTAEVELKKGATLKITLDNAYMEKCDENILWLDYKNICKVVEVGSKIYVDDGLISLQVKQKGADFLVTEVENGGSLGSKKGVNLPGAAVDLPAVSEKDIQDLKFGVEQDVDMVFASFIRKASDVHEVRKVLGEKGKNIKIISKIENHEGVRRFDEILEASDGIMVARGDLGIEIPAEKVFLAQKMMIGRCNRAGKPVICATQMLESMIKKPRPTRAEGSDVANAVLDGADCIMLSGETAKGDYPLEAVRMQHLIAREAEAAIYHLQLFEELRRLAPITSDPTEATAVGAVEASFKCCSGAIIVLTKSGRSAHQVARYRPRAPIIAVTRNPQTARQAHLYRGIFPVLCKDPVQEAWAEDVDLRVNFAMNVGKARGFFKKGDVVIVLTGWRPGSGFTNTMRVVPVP
Pyruvate kinase (Leishmania mexicana), sequence (Q27686 2-499 E452W): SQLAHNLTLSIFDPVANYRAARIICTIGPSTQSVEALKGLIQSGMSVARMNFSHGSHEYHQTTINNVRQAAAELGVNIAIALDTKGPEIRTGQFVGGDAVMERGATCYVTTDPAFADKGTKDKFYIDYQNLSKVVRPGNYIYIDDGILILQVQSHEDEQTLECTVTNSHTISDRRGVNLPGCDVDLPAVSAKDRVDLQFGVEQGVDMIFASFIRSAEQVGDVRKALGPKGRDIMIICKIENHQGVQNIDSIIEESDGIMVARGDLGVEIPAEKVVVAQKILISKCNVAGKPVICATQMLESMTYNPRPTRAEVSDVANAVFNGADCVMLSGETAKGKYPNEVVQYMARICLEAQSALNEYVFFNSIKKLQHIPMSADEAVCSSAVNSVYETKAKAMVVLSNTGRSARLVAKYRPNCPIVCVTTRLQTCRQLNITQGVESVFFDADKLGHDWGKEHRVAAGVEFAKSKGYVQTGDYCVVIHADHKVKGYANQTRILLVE
3',5'-cyclic-AMP phosphodiesterase 4B (Homo sapiens), sequence (Q07343 whole entry, looked up): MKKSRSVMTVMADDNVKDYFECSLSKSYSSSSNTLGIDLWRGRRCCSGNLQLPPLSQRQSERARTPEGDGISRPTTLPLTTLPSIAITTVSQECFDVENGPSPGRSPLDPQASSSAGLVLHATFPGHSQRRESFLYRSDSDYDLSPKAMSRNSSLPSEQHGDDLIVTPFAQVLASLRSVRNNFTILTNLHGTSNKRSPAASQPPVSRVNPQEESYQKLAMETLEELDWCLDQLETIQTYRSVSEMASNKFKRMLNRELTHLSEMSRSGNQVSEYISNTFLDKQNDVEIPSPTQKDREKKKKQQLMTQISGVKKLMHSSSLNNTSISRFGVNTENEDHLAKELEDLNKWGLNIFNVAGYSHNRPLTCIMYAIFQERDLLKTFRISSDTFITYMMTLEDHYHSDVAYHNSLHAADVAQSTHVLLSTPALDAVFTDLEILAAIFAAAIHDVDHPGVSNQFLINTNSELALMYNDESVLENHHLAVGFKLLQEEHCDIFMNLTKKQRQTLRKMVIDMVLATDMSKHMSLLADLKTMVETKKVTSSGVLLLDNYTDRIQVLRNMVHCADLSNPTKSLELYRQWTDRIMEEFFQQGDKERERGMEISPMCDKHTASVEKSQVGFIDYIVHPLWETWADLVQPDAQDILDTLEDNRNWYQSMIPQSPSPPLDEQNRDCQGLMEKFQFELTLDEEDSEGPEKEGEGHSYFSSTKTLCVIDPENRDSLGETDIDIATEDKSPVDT
Glucocorticoid receptor (Homo sapiens), sequence (P04150 whole entry, looked up, the tested form may be a part): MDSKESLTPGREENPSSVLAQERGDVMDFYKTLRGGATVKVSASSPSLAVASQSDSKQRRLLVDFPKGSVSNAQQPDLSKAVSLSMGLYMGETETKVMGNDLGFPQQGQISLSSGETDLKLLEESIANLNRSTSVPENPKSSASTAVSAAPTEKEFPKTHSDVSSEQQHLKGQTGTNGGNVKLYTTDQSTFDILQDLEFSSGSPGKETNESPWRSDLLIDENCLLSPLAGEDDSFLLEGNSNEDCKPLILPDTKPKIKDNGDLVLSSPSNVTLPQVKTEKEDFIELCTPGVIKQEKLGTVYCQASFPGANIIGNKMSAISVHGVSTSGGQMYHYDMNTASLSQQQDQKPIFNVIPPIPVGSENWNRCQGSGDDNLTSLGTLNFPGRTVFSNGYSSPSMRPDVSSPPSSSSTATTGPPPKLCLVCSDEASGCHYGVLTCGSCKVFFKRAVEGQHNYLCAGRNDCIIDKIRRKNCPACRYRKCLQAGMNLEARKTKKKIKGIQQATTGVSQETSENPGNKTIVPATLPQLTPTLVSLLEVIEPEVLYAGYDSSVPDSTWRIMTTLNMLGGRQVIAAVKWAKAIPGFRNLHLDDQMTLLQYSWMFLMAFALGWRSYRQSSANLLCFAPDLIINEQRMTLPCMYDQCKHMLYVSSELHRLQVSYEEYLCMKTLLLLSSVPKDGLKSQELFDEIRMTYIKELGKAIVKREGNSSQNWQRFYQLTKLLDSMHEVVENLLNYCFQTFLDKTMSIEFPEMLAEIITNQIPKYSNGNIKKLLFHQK
Muscarinic acetylcholine receptor M1 (Rattus norvegicus), sequence (P08482 whole entry, looked up): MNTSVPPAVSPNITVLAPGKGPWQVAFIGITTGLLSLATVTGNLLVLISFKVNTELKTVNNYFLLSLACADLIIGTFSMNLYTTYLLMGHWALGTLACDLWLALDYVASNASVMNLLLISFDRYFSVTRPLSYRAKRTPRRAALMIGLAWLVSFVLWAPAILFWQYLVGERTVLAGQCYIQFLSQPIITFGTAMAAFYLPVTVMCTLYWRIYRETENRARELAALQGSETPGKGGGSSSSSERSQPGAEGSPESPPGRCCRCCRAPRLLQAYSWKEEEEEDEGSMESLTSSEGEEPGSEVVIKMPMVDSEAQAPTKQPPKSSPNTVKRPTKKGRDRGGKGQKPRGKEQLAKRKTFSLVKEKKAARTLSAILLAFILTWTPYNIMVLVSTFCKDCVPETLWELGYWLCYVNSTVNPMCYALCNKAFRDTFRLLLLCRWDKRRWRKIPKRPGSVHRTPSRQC
Guanine nucleotide-binding protein G(i) subunit alpha-1 (Homo sapiens), sequence (P63096 whole entry, looked up): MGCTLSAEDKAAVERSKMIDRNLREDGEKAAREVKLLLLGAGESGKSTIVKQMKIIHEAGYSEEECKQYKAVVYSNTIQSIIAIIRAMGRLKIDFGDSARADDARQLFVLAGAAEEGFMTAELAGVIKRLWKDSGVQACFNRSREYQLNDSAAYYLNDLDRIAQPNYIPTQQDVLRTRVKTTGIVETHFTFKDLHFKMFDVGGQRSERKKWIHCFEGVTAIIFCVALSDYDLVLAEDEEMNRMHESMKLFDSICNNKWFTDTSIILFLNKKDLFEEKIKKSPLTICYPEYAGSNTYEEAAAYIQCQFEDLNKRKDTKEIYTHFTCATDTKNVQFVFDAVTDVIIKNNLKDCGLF
Alpha-galactosidase A (Homo sapiens), sequence (P06280 whole entry, looked up): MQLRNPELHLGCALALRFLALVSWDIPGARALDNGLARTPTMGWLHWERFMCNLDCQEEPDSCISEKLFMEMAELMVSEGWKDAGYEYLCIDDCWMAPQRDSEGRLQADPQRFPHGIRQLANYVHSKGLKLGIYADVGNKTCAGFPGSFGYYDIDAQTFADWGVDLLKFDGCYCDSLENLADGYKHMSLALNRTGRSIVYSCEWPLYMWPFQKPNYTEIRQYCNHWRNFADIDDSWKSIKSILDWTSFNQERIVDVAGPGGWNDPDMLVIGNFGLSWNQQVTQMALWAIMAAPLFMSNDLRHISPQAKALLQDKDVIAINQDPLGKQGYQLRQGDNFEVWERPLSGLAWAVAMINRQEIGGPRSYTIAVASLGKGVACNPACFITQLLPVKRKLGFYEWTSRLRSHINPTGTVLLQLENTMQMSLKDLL
Ubiquitin carboxyl-terminal hydrolase 1 (Homo sapiens), sequence (O94782 whole entry, looked up): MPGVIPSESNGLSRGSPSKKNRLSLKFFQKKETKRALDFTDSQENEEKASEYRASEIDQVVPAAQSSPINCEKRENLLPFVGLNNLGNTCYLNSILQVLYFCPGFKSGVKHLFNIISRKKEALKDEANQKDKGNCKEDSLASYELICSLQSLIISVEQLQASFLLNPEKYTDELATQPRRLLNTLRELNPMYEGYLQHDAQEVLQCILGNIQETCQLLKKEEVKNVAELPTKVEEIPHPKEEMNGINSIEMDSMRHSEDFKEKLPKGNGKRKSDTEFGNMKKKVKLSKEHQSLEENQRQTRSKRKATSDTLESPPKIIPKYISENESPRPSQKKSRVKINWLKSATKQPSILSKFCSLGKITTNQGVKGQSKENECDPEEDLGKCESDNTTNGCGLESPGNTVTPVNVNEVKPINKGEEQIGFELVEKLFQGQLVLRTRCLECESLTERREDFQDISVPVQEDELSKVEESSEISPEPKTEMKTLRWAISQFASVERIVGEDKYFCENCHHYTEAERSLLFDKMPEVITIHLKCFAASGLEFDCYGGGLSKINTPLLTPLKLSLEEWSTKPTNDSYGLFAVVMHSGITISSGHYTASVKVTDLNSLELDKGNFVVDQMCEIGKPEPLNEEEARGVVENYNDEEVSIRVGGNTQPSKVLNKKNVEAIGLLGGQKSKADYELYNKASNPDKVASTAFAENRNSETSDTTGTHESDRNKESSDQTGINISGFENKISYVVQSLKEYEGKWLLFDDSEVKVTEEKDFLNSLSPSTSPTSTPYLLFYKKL

CN(C)C(=O)c1ccc(-c2ccc3ncnc(NC4CC4)c3c2)cc1
inactive: activity change, negative = inhibition [1] -22.9% [at 7.69 µM] | activity change, negative = inhibition [2] 12.3% [at 7.69 µM] | activity, negative = inhibition [3] -3.61% [at 7.69 µM] | Potency [4] > 46 µM | Potency [5] > 46 µM | Potency [6] | Potency [7]

O=c1c2c3c(sc2nc2n1CCCS2)CCCC3
inactive: activity change, negative = inhibition [1] -22.8% | activity change, negative = inhibition [2] -17.4% | activity, negative = inhibition [3] 1.96% | Potency [4] > 20.6 µM

Nc1ccn([C@@H]2O[C@@H](CO)[C@@H](O)[C@H]2O)c(=O)n1
inactive: activity change, negative = inhibition [1] 10.7% [at 38 µM] | activity change, negative = inhibition [2] -7.43% [at 38 µM] | activity, negative = inhibition [3] 19% [at 38 µM] | Potency [4] > 46 µM | Potency [5] > 46 µM | Potency [6] | Potency [8] | outcome [9] | Potency [10] | Potency [11] | Potency [12] | outcome [13] | outcome [14] | outcome [15]

NC(=S)c1ccc[n+]([C@@H]2O[C@@H](COP(=O)([O-])OP(=O)(O)OC[C@@H]3O[C@@H](n4cnc5c(N)ncnc54)[C@@H](OP(=O)(O)O)[C@H]3O)[C@@H](O)[C@H]2O)c1
inactive: activity change, negative = inhibition [1] 5.32% [at 38 µM] | activity change, negative = inhibition [2] -7.28% [at 38 µM] | activity, negative = inhibition [3] 1.28% [at 38 µM] | Potency [4] > 46 µM | Potency [5] > 46 µM | Potency [6] | Potency [8] | outcome [9] | Potency [16] | Potency [17] | Potency [11] | Potency [12] | outcome [13] | outcome [14] | outcome [15]

Cc1nnc(C)n1/N=C/c1cccn1C
inactive: activity change, negative = inhibition [1] 4.24% | activity change, negative = inhibition [2] 13.1% | activity, negative = inhibition [3] -1.54% | Potency [4] > 20.6 µM

Cc1cc(N2CCCCC2)nc2ccc(Cc3ccc4nc(N5CCCCC5)cc(C)c4c3)cc12
inactive: activity change, negative = inhibition [1] -0.0465% [at 7.69 µM] | activity change, negative = inhibition [2] -1.68% [at 7.69 µM] | activity, negative = inhibition [3] 8.27% [at 7.69 µM] | Potency [4] > 46 µM | Potency [5] > 9.22 µM | activity change, negative = inhibition [6] 13.5% [at 11.4 µM]

N[C@H](Cc1cccc(-c2ccccc2CP(=O)(O)O)c1)C(=O)O
inactive: activity change, negative = inhibition [1] 8.92% [at 38 µM] | activity change, negative = inhibition [2] 12.7% [at 38 µM] | activity, negative = inhibition [3] 1.71% [at 38 µM] | Potency [4] > 46 µM | Potency [5] > 46 µM | Potency [6] | Potency [8] | outcome [9] | Potency [18] | Potency [17] | Potency [11] | Potency [12] | outcome [13] | outcome [14] | outcome [15]
